Source: PubChem BioAssay
Values without a mark were called inactive. No rule for the calls is given here.

What follows are compounds tested against Pantothenate synthetase (Mycobacterium tuberculosis (strain ATCC 25618 / H37Rv)) (UniProt P9WIL5) (assay: Coupled enzyme confirmation of inhibitors against recombinant Mtb PanC (AID 375;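 also: 0% = full reaction with vehicle and 100% = no enzyme background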)). Settings: coupled enzyme assay; at 10 µM, active compounds read high.
Chain of Pantothenate synthetase (Mycobacterium tuberculosis (strain ATCC 25618 / H37Rv)) (P9WIL5 whole entry, looked up): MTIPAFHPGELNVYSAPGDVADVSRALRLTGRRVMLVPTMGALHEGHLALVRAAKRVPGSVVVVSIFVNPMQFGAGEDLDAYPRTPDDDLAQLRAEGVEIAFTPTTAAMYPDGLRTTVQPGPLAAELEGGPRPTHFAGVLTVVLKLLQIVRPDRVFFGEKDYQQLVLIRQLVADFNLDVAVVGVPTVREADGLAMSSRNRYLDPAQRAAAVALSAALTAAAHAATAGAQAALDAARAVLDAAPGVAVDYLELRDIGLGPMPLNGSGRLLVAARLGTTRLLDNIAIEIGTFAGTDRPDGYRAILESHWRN

Row | SMILES | inhibition [%]
1 | COc1ccc(/C(O)=C2/C(=O)C(=O)N(CCCN(C)C)C2c2ccco2)cc1Cl (stereo not given) | 0
2 | COC(=O)c1ccccc1NC(=O)Cn1c(-c2nonc2N)nc2ccccc21 | 0
3 | Cc1ccc(S(=O)(=O)N(CCO)c2cc3c(s2)CCCC3)cc1 | 0
4 | CCN1CCN(c2nc(C)nc3c2sc(=S)n3C)CC1 | 0
5 | O=C(CNC(=O)c1cc2ccccc2o1)NCc1cccs1 | 0
6 | Cc1cc(NCCN2CCCCC2)n2c(nc3ccccc32)c1C#N | 14
7 | O=C1c2ccccc2C(=O)N1CNc1ccccc1 | 0
8 | Cc1cccc(-c2nnc(SCC#N)n2-c2cccc(Cl)c2)c1 | 0
9 | COc1ccc(OCCN2C(=O)NC(C)(c3ccc(C)cc3)C2=O)cc1 (stereo not given) | 1
10 | CCNC(=O)C1CC(=O)N(Cc2ccc3c(c2)OCO3)C(=Nc2ccc(OCC)cc2)S1 (stereo not given) | 0
11 | CC(C)(C)OC(=O)N1CCC(C(=O)N[C@H](Cc2ccccc2)C(=O)O)CC1 | 0
12 | O=C(Cc1cccs1)NCc1ccc(F)cc1 | 0
13 | CN=C1CC(C)(C)CC(=O)/C1=C(/O)CCC(=O)NC | 0
14 | COc1cccc(Nc2nc(=O)[nH]nc2C)c1 | 8
15 | CN(C)CCNC(=O)c1ccc(COCC(F)(F)F)cc1 | 0
16 | COc1ccc(NC(=O)NCCN2C(=O)C3C4C=CC(C4)C3C2=O)cc1 (stereo not given) | 1
17 | CCOC(=O)N1CCN(C(=O)c2cccn3c(=O)c4sccc4nc23)CC1 | 0
18 | N#Cc1c(N)nc(SCc2ccncc2)c(C#N)c1-c1cccs1 | 11
19 | O=C(CNS(=O)(=O)c1ccccc1)NCc1ccccn1 | 9
20 | CCOC(=O)CN1CC23C=CC(O2)C(C(=O)NC2CCCC2)C3C1=O (stereo not given) | 3

Row | SMILES | inhibition [%]
21 | C[C@@H]1CCC[C@H](C)N1NC(=O)c1ccc(Cl)c(S(N)(=O)=O)c1 | 0
22 | COc1ccc(OC)c(NC(=O)C2CCN(c3cc(-c4ccccc4)nc4ncnn34)CC2)c1 | 2
23 | CNC(=O)Oc1ccc2c(c1)[C@]1(C)CCN(C)[C@@H]1N2C | 4
24 | CCOC(=O)N1CCC(NC(=O)CN2C(=O)CCSc3ccccc32)CC1 | 0
25 | CCOC(=O)C1CCN(Cc2ccc(F)c(Br)c2)CC1 | 0
26 | Cc1sc2nc(SCC(=O)N3CCN(CCO)CC3)n(-c3ccccc3)c(=O)c2c1C | 6
27 | CC(C)OC(=O)CSc1nnnn1-c1ccc2c(c1)OCCO2 | 2
28 | O=C(c1cccnc1)N1CCN(C(=O)c2ccccc2F)CC1 | 4
29 | CCOc1ccccc1Nc1nc2ccccc2[nH]1 | 1
30 | O=c1cc(-c2ccco2)oc2ccc(Cl)cc12 | 1
31 | COc1ccc(CNC(=O)Cn2nc(C(F)(F)F)c3c2CCC3)cc1 | 3
32 | COc1cc(C2Oc3cc(C4Oc5cc(O)cc(O)c5C(=O)C4O)ccc3OC2CO)ccc1O (stereo not given) | 0
33 | C=CCOC(=O)CC(NC(=O)c1ccccc1)c1ccccc1 (stereo not given) | 0
34 | COCCNC(=O)C(c1cccc(OC)c1)N(Cc1cccs1)C(=O)Cn1nnc2ccccc21 (stereo not given) | 0
35 | Cc1ccc(OC(=O)CCC(=O)OCCCC(F)(F)C(F)(F)F)cc1 | 3
36 | COCCNC(=O)c1snc2ccc(Cl)cc12 | 0
37 | COc1ccc(-c2ccc(-c3nnn(CC(C)=O)n3)cc2)cc1 | 2
38 | Cn1c(=O)c2c(nc(SCCOc3ccc4ccc(=O)oc4c3)n2C)n(C)c1=O | 0
39 | C=CCNc1nc2c(c(=O)n(C)c(=O)n2C)n1CCCCCC | 0
40 | CS(=O)(=O)Nc1ccccc1C(=O)O | 0
